CYP2C9 act = human CYP2C9 activators, primary screen, biochemical, luminescence; recombinant CYP2C9, luciferin-H conversion; hits give high values; factor 1 = untreated enzyme, 0 = blocked; actives 1.4% (n = 96,000); Cytochrome P450 2C9 (Homo sapiens), P11712; activation factor at 5 µM;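 active = activation factor of 2 or more for CYP2C9 at a 5 µM dose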;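 also: 0 = sulfaphenazole-blocked wells and 1 = vehicle-only wells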
Target sequence (P11712 whole entry, looked up): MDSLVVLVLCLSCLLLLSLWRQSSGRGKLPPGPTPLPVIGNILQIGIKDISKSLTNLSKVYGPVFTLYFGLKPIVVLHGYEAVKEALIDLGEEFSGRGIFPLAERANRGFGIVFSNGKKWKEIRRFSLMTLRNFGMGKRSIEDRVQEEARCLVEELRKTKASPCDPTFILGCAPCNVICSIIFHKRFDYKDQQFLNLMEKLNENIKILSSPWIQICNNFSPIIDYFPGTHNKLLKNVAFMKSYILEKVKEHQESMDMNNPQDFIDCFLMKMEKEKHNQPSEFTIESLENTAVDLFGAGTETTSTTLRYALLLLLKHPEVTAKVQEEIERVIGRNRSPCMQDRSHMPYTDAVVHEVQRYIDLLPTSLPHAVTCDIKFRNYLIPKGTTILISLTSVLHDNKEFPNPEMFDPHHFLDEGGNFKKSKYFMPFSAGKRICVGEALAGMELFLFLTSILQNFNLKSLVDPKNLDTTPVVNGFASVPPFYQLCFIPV
CYP2C19 inh = blockers of cytochrome P450 2C19 activity – biochemical, luminescence, ADME assay, primary screen; P33261; CYP2C19 Supersomes, luciferin-H EGE luminescence, 30 min; inhibition, % at 5 µM; actives 21% (n = 96,000);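 active = CYP2C19 inhibition above a set limit at 5 µM in the primary screen, cut at about 50% in these data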;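 also: plate controls were negative control wells for no effect and 2.5 mM tranylcypromine positive control for full effect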
Measles CPE = compounds protecting cells from measles virus cytopathic effect, primary screen, measles RdRp inhibitor project, single point, MLSMR library, absorbance | Measles virus-infected cells, CPE protection | protection (pct of control), % at 4 µM | actives 1.5% (n = 140,000) | AID 841, 2007; in the data active = protection mostly above about 24%, no sharp cut-off; inactive = mostly below about 26%
CYP2C9 inh = blockers of cytochrome P450 2C9 activity – biochemical, luminescence, ADME assay, primary screen | actives 20% (n = 96,000) | inhibition, % at 5 µM | CYP2C9 Supersomes, luciferin-H conversion | P11712;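 active = blocking of liver enzyme CYP2C9 beyond about 50% at 5 µM, limit read from the data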
CYP2C19 act = human CYP2C19 activators, primary screen, biochemical, luminescence. recombinant CYP2C19, luciferin-H EGE luminescence; hits give high values; 0 = fully inhibited enzyme, 1 = untreated enzyme. 96,000 tested, under 10 active. activation factor at 5 µM;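 active = activation factor of at least 2 at 5 µM in the primary screen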;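 also: 0 = wells with 2.5 mM tranylcypromine and 1 = vehicle-only wells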
The depositor's hits bear a star; nt = not tested or not shown. Rows were chosen to be rich in hits. Some 22% of all compounds tested hit in one or more screens of this group.

SMILES	CYP2C9 act	CYP2C19 inh	Measles CPE	CYP2C9 inh	CYP2C19 act
O=S(=O)(c1cccs1)N1CCc2ccccc21	2.3*	51*	4	-131	0.5
CCC(Sc1ccccn1)C(=O)Nc1nnc(C)s1 (stereo not drawn)	0.4	56*	23	63*	0.4
CC(C)OC(=O)c1cccnc1SCc1cc(=O)n2ccccc2n1	0.5	32	5	52*	0.7
Cc1ccc(OCCCC(=O)Nc2nccs2)cc1	0.5	54*	3	55*	0.5
COc1ccc(C2C(C#N)=C(/N=C/N3CCN(C)CC3)OC3=C2C(=O)CC(C)(C)C3)cc1 (stereo not drawn)	0.5	51*	3	53*	0.5
CC1(C)Cc2c(C#N)c(N3CCOCC3)nc(Cc3ccccc3)c2CO1	0.2	93*	3	77*	0.1
O=C(CCC(=O)c1cccs1)Nc1nnc(C2CC2)s1	0.8	47	17	22	0.5
CC1=CC(=O)C(C(C)C)=C/C1=N/OC(=O)c1cccc([N+](=O)[O-])c1	0.5	16	5	53*	0.8
CCOC(=O)/C(=C\c1cccnc1)C(=O)c1cc(C(C)=O)c(Nc2ccccc2)s1	0	65*	17	100*	0.3
COC(=O)/C=C(\C)NC(=O)c1ccccc1Cl	0.9	80*	22	11	0.2
CCOCCCNC(=O)c1cc2c(-c3ccc(Cl)cc3)nn(C)c2s1	0.5	61*	9	49	0.4
O=C(O)CN1CCN(Cc2ccccc2)C1=O	nt	nt	3	nt	nt
Cc1nc(C)c(-c2nnc(-c3ccc(C(C)(C)C)cc3)o2)cc1C(=O)NN	nt	nt	18	nt	nt
CCOC(=O)N1CCC(NC(=O)CSCc2nc(-c3sccc3C)oc2C)CC1	0.8	41	12	22	0.6
COc1ccccc1CNC(=O)CSc1ccc(C(=O)Nc2ccccc2OC)cc1[N+](=O)[O-]	nt	nt	21	nt	nt
COC(=O)c1cc(Br)c(=O)n(CCc2ccc(F)cc2)c1	0.4	94*	5	56*	0.1
FC(F)(F)c1cccc(NC(=S)Nc2ccc(Cl)cc2Cl)c1	1.2	23	2	-24	0.8
Clc1ccc(OCCSc2ncccn2)c2ccccc12	1.1	11	20	-5	0.9
O=C(COc1cc(O)c2c(=O)cc(-c3ccccc3)oc2c1)c1ccc(F)cc1	0.6	8	17	40	0.9
Cc1cc(NC(=O)c2ccc(Br)c(S(=O)(=O)N3CCCC3)c2)no1	1.1	-9	8	-6	1.1
O=C(CSc1nnc(COc2ccccc2)o1)c1ccccc1	0.7	41	25	25	0.6
CCOC(=O)c1ccc(NC(=O)C(C)N2C(=O)c3ccccc3C2=O)cc1 (stereo not drawn)	0.9	15	11	12	0.9
COc1ccccc1CCn1c(N)c(C#N)c2nc3ccccc3nc21	0.4	38	12	55*	0.6
COc1cc(OC)cc(C(=O)NCc2n[nH]c(=S)n2-c2ccccc2)c1	0.8	64*	8	17	0.4
CC1=CC(C)(C)Nc2cc(C)c(C)cc21	0.8	92*	11	19	0.1
SMILES	CYP2C9 act	CYP2C19 inh	Measles CPE	CYP2C9 inh	CYP2C19 act
CCCOc1ccc(OCCOCCN2CCc3ccccc3C2)cc1	0.8	52*	3	25	0.5
CN(C)S(=O)(=O)c1ccc(NC(=O)C2COc3ccccc3O2)cc1 (stereo not drawn)	nt	nt	13	nt	nt
O=C(CN1C(=O)C2CC=CCC2C1=O)Nc1ccc(-c2nnc3n2CCCCC3)cc1 (stereo not drawn)	0.9	5	6	10	0.9
CC(=O)N1CCc2cc(S(=O)(=O)N3CCOCC3)ccc21	1	-1	4	-1	1
COC(=O)c1ccccc1NC(=O)CSc1nnc(-c2ccc(C)cc2)o1	nt	nt	11	nt	nt
Cc1nn(C(C)C(=O)NNC(=S)Nc2ccc(F)cc2)c(C)c1[N+](=O)[O-] (stereo not drawn)	0.4	8	16	55*	0.9
S=C(NCC1CCCO1)Nc1ccc(Cl)cc1Cl (stereo not drawn)	nt	nt	36	nt	nt
CCOC(=O)C1CCN(S(=O)(=O)c2cn(C)c(=O)n(C)c2=O)CC1	1.2	-10	11	-18	1.1
Cc1ccccc1C(=O)NNC(=O)c1ccc(F)cc1	1.1	62*	9	-14	0.4
COc1cc2[nH]c(=O)n(CCC(=O)N3CCN(c4cccc(C)c4C)CC3)c(=O)c2cc1OC	0.7	15	6	34	0.8
CC1(C)Cc2c(c(N3CCOCC3)nc3sc4c(NCc5ccccc5)nnnc4c23)CS1	0	57*	3	98*	0.4
CCC(Sc1nc2ccccc2c(=O)n1CC1CCCO1)C(=O)NCc1cccnc1 (stereo not drawn)	0.2	13	4	76*	0.9
CCOC(=O)c1c(C)oc2ccc(NS(=O)(=O)c3ccc4c5c(cccc35)C(=O)N4)cc12	nt	nt	7	nt	nt
O=C(N/N=C\c1ccc(Cl)cc1Cl)c1sccc1-n1cccc1	0.5	33	9	51*	0.7

High-throughput results from PubChem.
